SENP7 inh = SENP7 protease inhibition; inhibition, % at 5 µM; hit rate 1.5% among 330,000; Q9BQF6; recombinant SENP7, Z-RLRGG-aminoluciferin luminescence, 40 min; AID 434973;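 active = inhibition above about 50% at the single test dose, limit read from the data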;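 note: plate controls were DMSO with enzyme for no effect and no enzyme buffer wells for full effect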
PPC-1+TRAIL kill = kills PPC-1 cancer cells in the presence of TRAIL; PPC-1 cells + TRAIL, ATPLite viability luminescence; cell killing (% activity), % at 4 µM or 5 µM; hit rate 0.41% among 220,000;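 active = cell killing above 50% in the first pass at 4 µM, then a duplicate retest at 5 µM averaging 50% or more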;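 note: plate controls were cells with TRAIL plus DMSO for no effect and medium-only wells lacking cells for full effect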
SENP6 block = SENP6 protease inhibition | Q9GZR1 | Recombinant SENP6 catalytic domain, aminoluciferin luminescence | inhibition, % at 10 µM | hit rate 1.8% among 330,000 | AID 2599;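 active = inhibition above about 50% at the single tested dose, limit read from the data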;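 note: plate controls were DMSO wells with enzyme for no effect and DMSO wells lacking enzyme for full effect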
SENP8 block-1 = inhibitors of human SENP8 protease; Q96LD8; recombinant SENP8, Nedd8 substrate fluorescence; hit rate 0.64% among 360,000; inhibition, % at 20 µM; in the data active = inhibition mostly above about 40%, no sharp cut-off; inactive = mostly below about 27%
Target sequence (Q96LD8 whole entry, looked up): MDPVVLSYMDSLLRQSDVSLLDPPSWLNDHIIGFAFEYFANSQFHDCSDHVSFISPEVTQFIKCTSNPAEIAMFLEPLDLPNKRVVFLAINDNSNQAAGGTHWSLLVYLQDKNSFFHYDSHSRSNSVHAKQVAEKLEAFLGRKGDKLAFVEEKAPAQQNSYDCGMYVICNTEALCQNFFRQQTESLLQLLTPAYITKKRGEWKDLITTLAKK
TRAIL sens C8 = caspase-8 TRAIL sensitization; NB7+C8 cells + TRAIL, ATPlite viability luminescence; inhibition (viability loss, TRAIL sensitization), % at 10 µM; hit rate 1% among 360,000; AID 624354;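 active = compounds causing at least 50% loss of cell viability in the single-dose screen, relative to plate controls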
SENP8 block-2 = blocks the human protease SENP8; inhibition, % at 10 µM; Q96LD8; hit rate 1.2% among 330,000; purified SENP8, Z-RLRGG-aminoluciferin cleavage, luminescence; in the data active = inhibition above about 50%
Starred values were filed as active, the others as inactive; nt = not tested or not shown. Most compounds without a hit are left out; they make up all but 3% or so of the library.

SMILES | SENP7 inh | PPC-1+TRAIL kill | SENP6 block | SENP8 block-1 | TRAIL sens C8 | SENP8 block-2
CN(C)C(/C=C/Nc1ccc(C#N)cc1)=C(C#N)C#N | 100.1* | 19.1 | -1.7 | 21.6 | -11.2 | 1.4
Cc1cc(C(=O)CSc2nc3ccccc3[nH]2)c(C)n1CC1CCCO1 (configuration not stated) | 3.2 | 7.1 | 8.2 | 1.5 | 76.3* | -7.9
O=C(Nc1ccccc1)Nc1ccc2nnsc2c1 | 62.8* | 16.0 | 54.1* | -3.8 | 16.5 | 42.3
O=[N+]([O-])c1ccc(NN=Cc2ccccc2O)nc1 | nt | nt | nt | -197.5 | 20.5 | nt
O=C(N/N=C/c1ccc2nccnc2c1)c1ccc(Br)cc1 | -3.2 | 23.4 | -2.9 | -17.5 | -0.8 | 0.0
Cc1cc2nc(-c3ccc(SCC(=O)N4CCc5ccccc54)nc3)[nH]c2cc1C | -8.9 | 44.6 | -21.9 | -279.5 | 81.2* | -13.3
CCc1sc(C(=O)Nc2ncccc2C)cc1C | 9.0 | nt | -22.6 | -2.7 | -1.3 | 1.0
C(=NNc1ccc2ccccc2n1)c1ccccn1 | nt | nt | nt | -5.9 | 87.2* | nt
CCN1C/C(=C/c2ccc(OC)c(O)c2)C(=O)/C(=C/c2ccc(OC)c(O)c2)C1 | 0.7 | 50.5* | -15.8 | 4.2 | 12.6 | 6.9
Cc1ccc(NC(=O)c2cnccn2)cc1S(=O)(=O)N1CCCCCC1 | 1.3 | nt | 9.9 | 7.8 | 3.2 | 10.0
Cc1ccc(C(=O)O)cc1NC(=S)NC(=O)c1ccc([N+](=O)[O-])c(C)c1 | 11.9 | 17.7 | -11.8 | 16.2 | 0.9 | -9.1
CC1(C)N=C(N)N=C(N)N1c1ccc(Oc2ccc(Cl)cc2)c(Cl)c1 | -5.7 | nt | -8.3 | 13.7 | 58.0* | 2.3
C=CC[C@@H](CC(=O)N[C@H](CO)Cc1ccccc1)C(=O)N[C@@H](COC(=O)[C@@H](CC=C)CC(=O)OC(C)(C)C)Cc1ccccc1 | -0.6 | nt | 19.3 | 12.9 | 12.5 | 8.9
Cc1ccc(-c2nn(CC(=O)NCc3cc(-c4nn(C)c(=O)c5ccccc45)ccc3C)c(=O)c3ccccc23)cc1 | -9.4 | 31.5 | -6.3 | 4.1 | 62.5* | 1.9
Cc1nn(-c2ccccc2)c(C)c1/C=N/NC(=O)c1cc(-c2ccc(Cl)s2)[nH]n1 | 0.4 | -24.5 | -4.9 | -2.3 | 46.5* | -0.1
O=C(NOCc1ccccc1)c1ccc(Cl)cc1Cl | 8.1 | nt | 17.5 | 24.8 | 57.8* | 3.2
CCN(CC)c1ccc(C(=O)NNC(=O)CCNC(=O)c2ccccc2)cc1 | -6.1 | nt | -10.9 | -11.4 | 10.8 | -14.4
O=C(O)Cc1ccc2ocnc2c1 | 4.5 | -4.9 | 12.6 | 7.7 | 3.0 | 6.6
O=C(Nc1ccc2c(c1)OCCO2)c1ccc(Br)s1 | nt | 60.5* | nt | 13.0 | 74.0* | nt
CC(C)(C)c1ccc(C(=O)Nc2cccc([N+](=O)[O-])c2)cc1 | nt | 38.7 | nt | 1.3 | 54.5* | nt
COC(=O)c1c(NC(=O)CN2C(=O)C(=O)N(C(C)C)C2=O)sc(C)c1C | 8.4 | nt | -6.1 | -6.4 | 2.1 | -5.5
O=[N+]([O-])c1cc2c(cc1C=Nc1ccccc1)OCO2 | 11.9 | -2.7 | 57.5* | -303.5 | -5.8 | 13.0
CCN(CCCNc1cc2c(c(N)c1S(=O)(=O)O)C(=O)c1ccccc1C2=O)c1ccccc1 | nt | nt | nt | 57.3* | -0.6 | nt
O=C(/C=C/c1cccc(F)c1)OCC(=O)N1CCCc2ccccc21 | -6.0 | nt | 7.6 | 6.5 | -8.7 | -9.0
COc1ccc(C(=O)O/N=C(\N)c2ccncc2)cc1OC | 3.4 | 5.7 | -6.0 | 23.6 | 17.4 | -5.4
SMILES | SENP7 inh | PPC-1+TRAIL kill | SENP6 block | SENP8 block-1 | TRAIL sens C8 | SENP8 block-2
CCCCN(C)C(=O)c1ccc(Nc2nc(C(N)Cc3ccc(C(F)(F)F)cc3)cs2)nc1 (configuration not stated) | nt | nt | nt | -148.7 | 76.9* | nt
CC(C)(C)NC(=O)C(c1ccc(-c2ccccc2)cc1)N(C[C@H]1CC[C@@H]([C@@H]2CC[C@H](CO)O2)O1)C(=O)c1ccc(C(C)(C)C)cc1 (some centres not stated) | 0.2 | nt | nt | 14.3 | 9.8 | nt
CC(=NNC(=O)c1cccs1)c1ccc2c(c1)OCCO2 | -13.6 | nt | -1.9 | -49.4 | 11.6 | -10.9
COc1cc2c(C#N)c(N3CCN(c4ccccc4OC)CC3)nc(N)c2c(N)n1 | 12.1 | 3.0 | 15.5 | -401.8 | 20.7 | -0.2
CCC(C)(C)c1ccc(OCCCC[n+]2ccccc2)c(C(C)(C)CC)c1 | 3.6 | 51.1* | -23.7 | 16.1 | 15.3 | -7.2
C=CCc1cccc2cc(C(=O)Nc3cccc(C(=O)O)c3)c(=O)oc12 | 24.8 | -10.3 | 54.6* | nt | nt | 21.2
Cc1nn(-c2ccccc2)c(C)c1/C=N/NC(=O)c1cc(C23CC4CC(CC(C4)C2)C3)[nH]n1 | -4.0 | 14.0 | 8.7 | 20.2 | 64.0* | 3.0
CCn1nnc(NC(=O)c2ccc(Br)o2)n1 | -1.8 | nt | -6.1 | 5.7 | -8.3 | -4.5

Source: PubChem BioAssay
